Source: PubChem
Sampled rows, rich in hits. Any-hit rate of the full collection: about 4%.
RecA intein inh = Mtb RecA intein splicing inhibition | AID 2221 | inhibition, % (test concentration not listed) | cell-free RecA intein splicing, fluorescence | P9WHJ3 | actives 0.75% (n = 290,000); in the data active = inhibition above about 30%; inconclusive = no clear call, values can overlap the other calls;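 note: 0% = vehicle wells and 100% = reference inhibitor control wells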
Mtb betalactam = beta-lactam sensitization of Mtb H37Rv. inhibition, % at 25 µM. M. tuberculosis H37Rv growth with meropenem, percent inhibition. actives 0.27% (n = 330,000). AID 434955; call rule not given here;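 note: growth measured after seven days incubation then overnight dye step; 0% = bacteria only wells and 100% = bacteria with antibiotic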
UGM FP inh = inhibitors of M. tuberculosis UDP-galactopyranose mutase; P9WIQ1; inhibition, % at 10 µM; AID 504406; purified UGM, fluorescence polarization probe displacement; actives 0.06% (n = 320,000); in the data active = inhibition above about 10%, passing the limit was not always enough; inconclusive = no clear call, values can overlap the other calls
Target sequence (P9WIQ1 whole entry, looked up): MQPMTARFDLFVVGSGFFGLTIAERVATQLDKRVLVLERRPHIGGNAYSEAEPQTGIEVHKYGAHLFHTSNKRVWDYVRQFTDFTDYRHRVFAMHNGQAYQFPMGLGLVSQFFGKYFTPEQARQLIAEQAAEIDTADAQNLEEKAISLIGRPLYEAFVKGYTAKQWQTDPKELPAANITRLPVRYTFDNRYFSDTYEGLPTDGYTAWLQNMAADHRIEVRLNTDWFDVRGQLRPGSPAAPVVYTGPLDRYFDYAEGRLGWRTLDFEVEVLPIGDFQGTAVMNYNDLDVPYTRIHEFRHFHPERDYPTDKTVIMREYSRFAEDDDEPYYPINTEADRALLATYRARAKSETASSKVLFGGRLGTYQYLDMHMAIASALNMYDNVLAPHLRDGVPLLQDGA
GDH-TPI inh = GDH-TPI coupled enzyme inhibition counter-screen; GDH-TPI coupled enzyme counterscreen, NADH absorbance; inhibition, % at 4.8 µM; actives 1.2% (n = 360,000); in the data active = inhibition above about 30%;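 note: 0% = DMSO wells and 100% = wells lacking the enzyme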
Rv3671c inh = Rv3671c (M. tuberculosis) protease inhibition. actives 0.048% (n = 320,000). inhibition, % at 5.96 µM; in the data active = inhibition above about 38%;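 note: extracellular domain of Rv3671c used as enzyme; 0% = enzyme with DMSO and 100% = no enzyme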
FBA Mtb inh = Mtb fructose-bisphosphate aldolase inhibition; purified M. tuberculosis FBA, fluorescence read-out; inhibition, % at 1 µM; actives 2.3% (n = 360,000); in the data active = inhibition above about 27%;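 note: 0% = vehicle and 100% = reference inhibitor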
Numbers without * were called inactive; i = inactive; ? = inconclusive; . = no result shown; + = active, no number.

SMILES | RecA intein inh | Mtb betalactam | UGM FP inh | GDH-TPI inh | Rv3671c inh | FBA Mtb inh
CCc1cc(=O)oc2c(C)c(OCC(=O)NCCCN3CCOCC3)ccc12 | 0.3 | -0.2 | -0.6 | 11.8 | -10.7 | 19.3
CCc1nnc(NS(=O)(=O)c2ccc(NC(=O)c3ccccc3)cc2)s1 | -1.9 | -2.2 | 1.6 | -11.1 | -4.6 | 8.2
CS(=O)(=O)c1ccc2sc(NC(=O)c3cc4ccccc4o3)nc2c1 | -1.1 | 2.6 | 1.9 | 72.5* | -11.3 | 5.1
CC(=O)c1ccc(-c2nc3ccccc3n2C)o1 | -27.4 | -23.7 | -1.3 | 26.7 | 3.3 | +
CN1CCN(S(=O)(=O)c2ccc(NS(=O)(=O)c3ccccc3)cc2)CC1 | -0.9 | -1.7 | 3.4 | -6.8 | -6.7 | -0.7
O=C(CN1C(=O)NC2(CCc3ccccc32)C1=O)NCc1cccc(C(F)(F)F)c1 (stereo unspecified) | . | -7.6 | -2.8 | 14.0 | -9.5 | -0.8
c1ccc(CN2CC[C@@H](Nc3nccn4ccnc34)C2)cc1 | . | . | . | -3.5 | . | -1.6
Cn1c(SCC(=O)Nc2nccs2)nnc1-c1ccc(S(=O)(=O)N2CCCC2)cc1 | -3.2 | -13.2 | -3.4 | -5.0 | -4.5 | 1.9
CCc1cc(=O)oc2c3c(cc(OCC(=O)NCCN4CCOCC4)c12)OC(C)(C)CC3 | . | -4.0 | 2.5 | 14.7 | -9.5 | 175.8*
NS(=O)(=O)c1ccc(-c2ccc(C=O)o2)cc1 | 4.3 | 2.5 | 0.3 | 34.1* | 0.7 | 5.5
O[C@@H]1CN(Cc2cccs2)[C@@H](c2ccc(Cl)cc2)C[C@H]1n1cc(C2CC2)nn1 | . | . | . | -8.5 | . | 0.0
CCCC(C(=O)N(C)CC(=O)Nc1ccc(N2CCOCC2)cc1)c1ccccc1 (stereo unspecified) | -3.6 | 2.7 | 4.0 | 4.2 | 0.8 | -2.5
Cc1nc(CC(=O)c2ccc(O)c(C)c2O)cs1 | 2.6 | -2.4 | -1.2 | 59.3* | -11.8 | -0.6
COc1ccccc1CNC(=O)CCc1c(C)nc2cc(-c3ccccc3OC)nn2c1C | 1.5 | 5.5 | -0.5 | 9.3 | -4.7 | 16.5
CSc1nc(N)nc2c1ncn2CC(=O)NCCCc1ccccc1 | . | 4.9 | -0.6 | 0.9 | 5.0 | 5.0
Cc1c(CCC(=O)NC2CC2)c(=O)oc2cc(O)ccc12 | 0.5 | 0.9 | 3.2 | 14.7 | 6.5 | +
O=S(=O)(Nc1ccc(-c2cnco2)cc1)c1ccccc1 | 0.7 | -6.6 | -1.3 | -6.4 | -7.7 | 0.5
O=C1CS/C(=N/N=C/c2c[nH]c3ccccc23)N1 | -5.4 | 4.5 | -0.4 | 34.7* | 0.8 | 0.9
Cc1cccc(C(=O)NC2C(=O)NNC2c2ccc(Cl)cc2)c1 (stereo unspecified) | 91.6* | 7.5 | -0.7 | 3.1 | -25.6 | -1.8
O=C1OC(c2ccccc2)(N(Nc2ccccc2)c2ccccc2)c2ccccc21 (stereo unspecified) | . | . | . | 6.2 | . | -2.4
CCOc1cc(/C=C2/SC(=S)N(CC(=O)O)C2=O)ccc1OC(=O)c1cccs1 | 16.1 | 2.3 | -3.7 | 40.7* | -8.0 | 2.9
COc1cc(OC)cc(C(=O)NC2CC(C)(C)NC(C)(C)C2)c1 | -3.5 | -6.9 | 4.8 | 14.3 | 0.2 | +
CCCCc1cc(=O)oc2c(CN3CCCC3)c(O)c(Cl)cc12 | -150.4 | -7.0 | 1.3 | 25.9 | -0.7 | +
CCCS(=O)(=O)Nc1c(C(=O)O)[nH]c2ccc(OC)cc12 | 4.1 | -6.9 | 1.5 | 1.4 | -6.6 | 128.7*
Cc1cccn2c(=O)c3cc(C(=O)NCCN4CCOCC4)c(=N)n(CCCN4CCOCC4)c3nc12 | i | -5.1 | -1.2 | 6.7 | -2.7 | 114.3*
SMILES | RecA intein inh | Mtb betalactam | UGM FP inh | GDH-TPI inh | Rv3671c inh | FBA Mtb inh
Cc1[nH]n(-c2ccc([N+](=O)[O-])cc2)c(=O)c1C=NCCN1CCN(C(=O)c2cccc(F)c2)CC1 | 0.0 | 1.0 | -1.9 | 33.6* | 9.4 | -2.3
O=C(Nc1ccccc1)c1ccc(-c2ccc(F)cc2)s1 | -1.0 | 91.1 | -0.6 | 7.8 | 1.6 | 0.6
O=C(Nc1cccc(F)c1)c1c(O)c2ccccc2[nH]c1=O | -1.8 | 1.2 | 0.1 | 32.0* | 0.2 | 1.3
O=C(NNC(=O)C1CC1)c1ccc(F)cc1F | . | -6.2 | -1.3 | 9.4 | -12.4 | 7.4
CC(=O)C1=C(O)C(=O)N(c2ccc(O)cc2)C1c1cccc([N+](=O)[O-])c1 (stereo unspecified) | -0.7 | -1.5 | -0.1 | 31.6* | 4.0 | 1.8
Cc1cc(C=O)c(O)cc1O | -1.8 | 3.9 | 3.0 | 52.2* | -0.9 | -4.7
O=c1[nH]c(/C=C\c2cccc(Cl)c2)nc(O)c1[N+](=O)[O-] | 1.3 | 6.5 | 1.6 | 51.4* | -2.3 | -3.1
O=C(N/N=C/c1ccncc1)c1cccc(N/N=C/c2ccncc2)c1 | -0.8 | -5.9 | -2.2 | 16.2 | 0.0 | -3.2
Oc1[nH]c2ccc(Br)cc2c1N=Nc1ccc(F)cc1 | -10.0 | 42.4 | 18.3* | 7.1 | -0.6 | -4.5
COc1ccc(CNC(=O)c2c(C)cc(=O)oc2C)cc1 | -4.1 | -3.6 | -0.7 | 8.8 | 13.1 | 0.1
CCOc1ccccc1C(=O)NC(C(=O)NCCc1ccccn1)C(C)C (stereo unspecified) | . | -4.8 | 3.3 | 7.7 | -2.2 | 1.6
CC(O)c1ccc(Oc2cnccn2)cc1 (stereo unspecified) | -4.2 | -0.6 | -2.7 | -1.3 | -5.7 | 190.2*
COc1cccc(C2/C(=C(\O)c3ccc4c(c3)OCCO4)C(=O)C(=O)N2Cc2cccnc2)c1 (stereo unspecified) | -1.0 | -0.5 | -1.9 | 31.9* | -6.5 | 4.9
COCCN1C(=O)C(=O)/C(=C(/O)c2ccc(S(=O)(=O)N3CCOCC3)cc2)C1c1ccc(O)cc1 (stereo unspecified) | -0.1 | -10.9 | 2.9 | 32.9* | 7.4 | -3.1
CC1CCN(c2ccc(-c3cccs3)nn2)CC1 | 0.8 | ? | 0.5 | 6.3 | 8.1 | 3.1
CCOC(=O)C1=CN(Cc2cccc(F)c2)S(=O)(=O)N(CC)C1c1ccc(F)c(Cl)c1 (stereo unspecified) | . | . | . | 2.1 | . | -0.4
O=[N+]([O-])c1c(NCCO)cc(N2CCCCCC2)c2nonc12 | 5.3 | -0.5 | -0.6 | 26.6 | -4.0 | -11.0
Cc1c(C)c2ccc(OC3CCCCC3=O)cc2oc1=O (stereo unspecified) | 0.2 | -3.3 | -1.1 | 8.8 | -1.9 | 153.3*
CCOc1ccc(NC(=O)Nc2cc(-c3ccccc3)sc2C(=O)OC)cc1 | -1.9 | -0.2 | 1.1 | 9.9 | -10.3 | 0.6
CCn1ccnc1CN1CCCC(C(=O)c2cccc(C(F)(F)F)c2)C1 (stereo unspecified) | 1.3 | 26.8 | -0.1 | 1.3 | -8.3 | 0.8
COc1cc(=O)n(C)c2cc(N(C)C)ccc12 | 13.1 | -0.1 | 2.1 | 32.9* | 2.1 | 156.1*
Cc1ccc(C)c(OCCNc2ncccc2[N+](=O)[O-])c1 | 11.3 | 0.8 | -1.5 | 5.1 | 17.5 | -5.2
CCOc1ccc(-c2cc(C(=O)NCC3CCCO3)c3ccccc3n2)cc1 (stereo unspecified) | -7.5 | 44.4 | 3.3 | 11.5 | -13.8 | 18.0
CC(C)CCN(C(=O)c1ccccn1)c1c(N)n(Cc2ccccc2)c(=O)[nH]c1=O | . | -7.3 | -0.1 | 3.9 | 1.5 | 1.5
O=C(NC1(O)C(=O)c2ccccc2C1=O)c1ccc(C(F)(F)F)cc1 | 7.1 | 4.2 | 1.4 | -2.3 | -133.9 | 3.0
